From the supplement of paper PMC7411054

How the values were obtained:
Experiment in all cases: phenotypically active (imaging signature differs from DMSO and reproducible) at any of 0.3-9 uM (binary (1 = active, 0 = inactive)); higher = active
Settings in all cases: treatment time: 24 h
[1] = system: A549-ACTB-RAB5A
Summary of the method: (§1)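 After 24 h at 0.3, 1, 3 or 9 µM, with four wells per treatment, fifteen gene-edited A549, HepG2 and WPMY1 reporter lines carrying BFP, GFP and RFP/FusionRed were imaged live. Each well's live-cell features were expressed relative to solvent control wells. Deviation required ≥3 of 4 wells past the 95th percentile of control Euclidean distances, and reproducibility a median replicate Pearson correlation over the 95th percentile of non-replicates. Phenotypic activity rested on both.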

[2] = system: A549-CANX-COX4
Summary of the method: as §1

[3] = system: A549-GM130-SQSTM1
Summary of the method: as §1

[4] = system: A549-TP53BP1-CLTA
Summary of the method: as §1

[5] = system: A549-TUBA1B-RELA
Summary of the method: as §1

[6] = system: HepG2-ACTB-RAB5A
Summary of the method: as §1

[7] = system: HepG2-CANX-COX4
Summary of the method: as §1

[8] = system: HepG2-GM130-SQSTM1
Summary of the method: as §1

[9] = system: HepG2-TP53BP1-CLTA
Summary of the method: as §1

[10] = system: HepG2-TUBA1B-RELA
Summary of the method: as §1

[11] = system: WPMY1-ACTB-RAB5A
Summary of the method: as §1

[12] = system: WPMY1-CANX-COX4
Summary of the method: as §1

[13] = system: WPMY1-GM130-SQSTM1
Summary of the method: as §1

[14] = system: WPMY1-TP53BP1-CLTA
Summary of the method: as §1

[15] = system: WPMY1-TUBA1B-RELA
Summary of the method: as §1

Measured: phenotypically active

C=C1C[C@]23C[C@@]1(O)CC[C@H]2[C@@]12C=C[C@H](O)[C@](C)(C(=O)O1)[C@H]2[C@@H]3C(=O)O [Gibberellic acid]
inactive: [1] 0 | [2] 0 | [3] 0 | [4] 0 | [5] 0 | [6] 0 | [7] 0 | [8] 0 | [9] 0 | [10] 0 | [11] 0 | [12] 0 | [13] 0 | [14] 0 | [15] 0

Cc1ccc(Nc2nnc(-c3ccc([N+](=O)[O-])cc3)o2)cc1Cl
inactive: [1] 0 | [2] 0 | [3] 0 | [4] 0 | [5] 0 | [6] 0 | [7] 0 | [8] 0 | [9] 0 | [10] 0 | [11] 0 | [12] 0 | [13] 0 | [14] 0 | [15] 0

C[N+](C)(C)CCOC(N)=O [Carbamoylcholine chloride]
inactive: [1] 0 | [2] 0 | [3] 0 | [4] 0 | [5] 0 | [6] 0 | [7] 0 | [8] 0 | [9] 0 | [10] 0 | [11] 0 | [12] 0 | [13] 0 | [14] 0 | [15] 0

C[C@H](NCCc1ccc(O)cc1)[C@H](O)c1ccc(O)cc1 [ritodrine]
inactive: [1] 0 | [2] 0 | [3] 0 | [4] 0 | [5] 0 | [6] 0 | [7] 0 | [8] 0 | [9] 0 | [10] 0 | [11] 0 | [12] 0 | [13] 0 | [14] 0 | [15] 0

CCOC(=O)[C@H](CCc1ccccc1)N[C@@H](C)C(=O)N1Cc2ccccc2C[C@H]1C(=O)O [quinapril]
inactive: [1] 0 | [2] 0 | [3] 0 | [4] 0 | [5] 0 | [6] 0 | [7] 0 | [8] 0 | [9] 0 | [10] 0 | [11] 0 | [12] 0 | [13] 0 | [14] 0 | [15] 0

O=C(c1ccccc1)c1ccc2n1CCC2C(=O)O (stereo not given) [ketorolac]
inactive: [1] 0 | [2] 0 | [3] 0 | [4] 0 | [5] 0 | [6] 0 | [7] 0 | [8] 0 | [9] 0 | [10] 0 | [11] 0 | [12] 0 | [13] 0 | [14] 0 | [15] 0

O=c1ncccn1[C@@H]1O[C@H](CO)[C@@H](O)[C@H]1O [Zebularine]
inactive: [1] 0 | [2] 0 | [3] 0 | [4] 0 | [5] 0 | [6] 0 | [7] 0 | [8] 0 | [9] 0 | [10] 0 | [11] 0 | [12] 0 | [13] 0 | [14] 0 | [15] 0

COc1cc2c(cc1OC)CC(=O)N(CCCN(C)C[C@H]1Cc3cc(OC)c(OC)cc31)CC2 [ivabridine]
inactive: [1] 0 | [2] 0 | [3] 0 | [4] 0 | [5] 0 | [6] 0 | [7] 0 | [8] 0 | [9] 0 | [10] 0 | [11] 0 | [12] 0 | [13] 0 | [14] 0 | [15] 0

Cc1ccc2ccc(C(Nc3ccccc3)c3ccccc3)c(O)c2n1 (stereo not given)
inactive: [1] 0 | [2] 0 | [3] 0 | [4] 0 | [5] 0 | [6] 0 | [7] 0 | [8] 0 | [9] 0 | [10] 0 | [11] 0 | [12] 0 | [13] 0 | [14] 0 | [15] 0

CCOC(=O)CCNc1cc(N2CCc3ccccc3CC2)nc(-c2cccnc2)n1
inactive: [1] 0 | [2] 0 | [3] 0 | [4] 0 | [5] 0 | [6] 0 | [7] 0 | [8] 0 | [9] 0 | [10] 0 | [11] 0 | [12] 0 | [13] 0 | [14] 0 | [15] 0

NC(=O)N1c2ccccc2C=Cc2ccccc21 [carbamazepine]
inactive: [1] 0 | [2] 0 | [3] 0 | [4] 0 | [5] 0 | [6] 0 | [7] 0 | [8] 0 | [9] 0 | [10] 0 | [11] 0 | [12] 0 | [13] 0 | [14] 0 | [15] 0

Cc1cc(-c2ccc(/C=C3\S/C(=N\c4ccc(Cl)c(C(=O)O)c4)NC3=O)o2)c([N+](=O)[O-])cc1C
inactive: [1] 0 | [2] 0 | [3] 0 | [4] 0 | [5] 0 | [6] 0 | [7] 0 | [8] 0 | [9] 0 | [10] 0 | [11] 0 | [12] 0 | [13] 0 | [14] 0 | [15] 0
